In ChEMBL document CHEMBL5308504, “Tm Shift (DSF) assay results for EUbOPEN Chemogenomics Library” (2023):

Assays:
Details in all cases: Compound concentration 20.0 uM, Protein concentration 2.0 uM, Result type QC Liability
[1] = target: Tyrosine-protein kinase ABL1 (Homo sapiens) (UniProt P00519)
[2] = target: Cyclin-dependent kinase 2 (Homo sapiens) (UniProt P24941)
[3] = target: Casein kinase I isoform delta (Homo sapiens) (UniProt P48730)
[4] = target: Glycogen synthase kinase-3 beta (Homo sapiens) (UniProt P49841)
Chain of Glycogen synthase kinase-3 beta (Homo sapiens) (P49841 whole entry, looked up): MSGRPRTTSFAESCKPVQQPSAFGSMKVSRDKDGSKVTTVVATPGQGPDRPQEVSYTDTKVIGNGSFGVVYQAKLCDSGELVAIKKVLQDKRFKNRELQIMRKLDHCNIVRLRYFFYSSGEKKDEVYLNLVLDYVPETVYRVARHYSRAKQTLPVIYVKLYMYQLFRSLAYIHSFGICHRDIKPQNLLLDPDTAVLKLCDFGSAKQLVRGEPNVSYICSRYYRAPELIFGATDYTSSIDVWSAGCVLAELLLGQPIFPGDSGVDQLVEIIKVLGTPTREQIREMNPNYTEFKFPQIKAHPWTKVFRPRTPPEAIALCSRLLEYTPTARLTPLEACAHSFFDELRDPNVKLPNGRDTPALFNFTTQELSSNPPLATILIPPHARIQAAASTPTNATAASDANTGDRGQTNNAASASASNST

[5] = target: Mitogen-activated protein kinase 1 (Homo sapiens) (UniProt P28482)
Chain of Mitogen-activated protein kinase 1 (Homo sapiens) (P28482 whole entry): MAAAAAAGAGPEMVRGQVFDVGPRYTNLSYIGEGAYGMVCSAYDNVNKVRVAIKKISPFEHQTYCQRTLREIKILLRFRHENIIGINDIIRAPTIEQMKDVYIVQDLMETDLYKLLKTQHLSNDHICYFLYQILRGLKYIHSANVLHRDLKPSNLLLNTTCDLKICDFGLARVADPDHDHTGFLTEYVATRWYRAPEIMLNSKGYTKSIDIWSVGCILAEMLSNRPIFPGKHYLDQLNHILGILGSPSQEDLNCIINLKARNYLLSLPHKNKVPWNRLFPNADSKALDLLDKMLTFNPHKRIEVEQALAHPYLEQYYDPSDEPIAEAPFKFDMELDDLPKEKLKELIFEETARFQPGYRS

[6] = target: T1, Aurora kinase A (Homo sapiens) (UniProt O14965)
T1 sequence (whole entry): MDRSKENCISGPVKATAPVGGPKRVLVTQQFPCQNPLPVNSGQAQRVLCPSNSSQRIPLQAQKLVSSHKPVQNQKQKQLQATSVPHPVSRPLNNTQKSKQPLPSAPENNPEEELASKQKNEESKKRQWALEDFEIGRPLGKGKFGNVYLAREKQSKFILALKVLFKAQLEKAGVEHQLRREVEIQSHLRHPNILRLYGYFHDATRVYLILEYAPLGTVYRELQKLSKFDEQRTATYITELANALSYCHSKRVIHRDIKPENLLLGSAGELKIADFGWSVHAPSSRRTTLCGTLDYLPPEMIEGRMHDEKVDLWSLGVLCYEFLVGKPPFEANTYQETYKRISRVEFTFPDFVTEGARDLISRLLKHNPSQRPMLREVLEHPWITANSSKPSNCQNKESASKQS

Chain of Casein kinase I isoform delta (Homo sapiens) (P48730 whole entry, looked up, canonical isoform): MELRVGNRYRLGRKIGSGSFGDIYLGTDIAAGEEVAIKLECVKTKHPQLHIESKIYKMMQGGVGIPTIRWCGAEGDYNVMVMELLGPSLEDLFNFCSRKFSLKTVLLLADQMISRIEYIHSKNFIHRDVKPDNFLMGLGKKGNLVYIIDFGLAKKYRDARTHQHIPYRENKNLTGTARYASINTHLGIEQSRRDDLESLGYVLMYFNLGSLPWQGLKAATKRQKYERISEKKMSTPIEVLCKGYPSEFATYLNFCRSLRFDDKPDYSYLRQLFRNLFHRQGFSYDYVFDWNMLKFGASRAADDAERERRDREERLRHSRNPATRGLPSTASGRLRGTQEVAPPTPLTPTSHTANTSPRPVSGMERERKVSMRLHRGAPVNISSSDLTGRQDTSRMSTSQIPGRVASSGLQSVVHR
Chain of Tyrosine-protein kinase ABL1 (Homo sapiens) (P00519 whole entry): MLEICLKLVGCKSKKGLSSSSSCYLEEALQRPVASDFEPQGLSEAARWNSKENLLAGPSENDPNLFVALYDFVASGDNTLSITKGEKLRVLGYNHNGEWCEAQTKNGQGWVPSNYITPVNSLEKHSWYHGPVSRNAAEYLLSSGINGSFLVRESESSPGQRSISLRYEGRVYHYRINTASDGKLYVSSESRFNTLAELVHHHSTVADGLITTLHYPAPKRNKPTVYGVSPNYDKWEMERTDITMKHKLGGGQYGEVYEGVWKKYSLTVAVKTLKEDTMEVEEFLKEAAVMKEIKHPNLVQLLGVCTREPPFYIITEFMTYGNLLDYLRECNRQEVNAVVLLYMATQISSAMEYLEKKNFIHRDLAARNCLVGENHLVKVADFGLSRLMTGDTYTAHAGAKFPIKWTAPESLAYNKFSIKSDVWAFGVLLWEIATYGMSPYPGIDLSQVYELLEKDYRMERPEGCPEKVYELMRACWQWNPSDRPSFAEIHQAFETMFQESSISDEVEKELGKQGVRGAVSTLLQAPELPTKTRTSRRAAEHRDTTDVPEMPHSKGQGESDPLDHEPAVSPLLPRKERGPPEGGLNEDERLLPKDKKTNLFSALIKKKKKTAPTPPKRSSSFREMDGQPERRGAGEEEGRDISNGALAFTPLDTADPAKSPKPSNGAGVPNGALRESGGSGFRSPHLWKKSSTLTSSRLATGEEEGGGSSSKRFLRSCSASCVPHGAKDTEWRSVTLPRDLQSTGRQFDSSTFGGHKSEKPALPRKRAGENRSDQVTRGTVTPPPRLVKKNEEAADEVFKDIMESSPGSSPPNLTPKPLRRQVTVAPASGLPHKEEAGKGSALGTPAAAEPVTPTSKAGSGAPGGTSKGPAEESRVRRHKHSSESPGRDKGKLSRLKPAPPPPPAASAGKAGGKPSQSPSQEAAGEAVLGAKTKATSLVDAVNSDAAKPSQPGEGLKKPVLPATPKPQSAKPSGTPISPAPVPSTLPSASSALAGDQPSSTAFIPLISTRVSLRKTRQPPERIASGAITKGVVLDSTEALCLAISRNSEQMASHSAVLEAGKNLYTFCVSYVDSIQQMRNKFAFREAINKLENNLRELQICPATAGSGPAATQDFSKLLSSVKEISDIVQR

SMILES | ΔTm [1] [°C] | ΔTm [2] [°C] | ΔTm [3] [°C] | ΔTm [4] [°C] | ΔTm [5] [°C] | ΔTm [6] [°C]
C[C@H]1CN(C2COC2)CCN1c1ccc(Nc2cc(-c3ccnc(N4CCn5c(cc6c5CC(C)(C)C6)C4=O)c3CO)cn(C)c2=O)nc1 | 3.14 | -0.09 | 0.48 | -0.54 | -0.67 | 1.75
CN[C@@H]1CC[C@@H](c2ccc(Cl)c(Cl)c2)c2ccccc21 | -0.02 | 0.01 | 0.01 | -0.7 | 0 | -0.47
O=C(O)c1cc(F)c2nc(N3[C@@H]4CC[C@H]3C[C@@H](OCc3c(-c5ccccc5OC(F)(F)F)noc3C3CC3)C4)sc2c1 | 0.23 | 0.38 | 0.11 | -5.45 | -0.82 | -8.04
CCN1C(=O)N(c2c(F)c(OC)cc(OC)c2F)Cc2cnc3[nH]c(CN4CCOCC4)cc3c21 | 0.38 | 6.96 | 0.58 | -0.33 | 0.45 | 1.85
COc1cc(-c2cncc(-c3cnn(C4CCNCC4)c3)c2)cc(OC)c1OC | 4.87 | 0.28 | 0.76 | -0.71 | 0.5 | -0.25
CCN(C(=O)CO)[C@H]1CN(/C(=N\C#N)Nc2cccc(OC(F)F)c2)N=C1c1ccc(Cl)c(Cl)c1 | 0.46 | 0.22 | 0.23 | 2.8 | -0.24 | 0.87
Cc1ccc2c(NS(=O)(=O)c3ccccc3Cl)cccc2c1Oc1ncccc1-c1ccnc(N[C@H]2CCCNC2)n1 | 1.79 | 0.86 | 0.45 | -0.76 | -1.3 | 1.28
Cn1ncc(NC(=O)c2nc(-c3c(F)cccc3F)sc2N)c1N1CC[C@@H](N)[C@H](F)CC1 | 0.6 | 1.59 | 0.57 | 12.4 | 0.32 | 0.87
CCN(C)S(=O)(=O)Nc1cccc(-c2ccc3c(NC(=O)C4CC4)n[nH]c3c2)c1 | 4.16 | 3.52 | 0.06 | 3.82 | 0.42 | 4.06
CCCN1C(=O)c2ccc(Cl)cc2Nc2ncccc21 | 0.81 | 0.95 | 0.61 | 0.22 | 0.22 | 1.35
NC(=O)c1ccc(-c2nc(-c3ccc4c(c3)OCCO4)c(-c3ccccn3)[nH]2)cc1 | 1 | -0.38 | 5.39 | -0.91 | 0.36 | -1.32
CN[C@@H](C)C(=O)N[C@H](C(=O)N1CCC[C@H]1C(=O)Nc1sc(-c2ncco2)nc1-c1ccccc1)C1CCCCC1 | 0.05 | -0.21 | -0.13 | -0.9 | 0.08 | -0.03
Cn1cc(Nc2nccc(N3CC4CCC(C3)N4C(=O)[C@@H]3CC3(F)F)n2)cn1 | 1.98 | 2.84 | 0.33 | 0.6 | 0.56 | 8.08
CC[C@@H](C(=O)OC)n1c(=O)c2ccccc2n(Cc2cn(C)c3cccc(C)c23)c1=O | -0.76 | 0.06 | 0.32 | -0.47 | 0.23 | -0.05
COc1ncc(-c2cc(-c3ncc(CN4C[C@@H](C)O[C@@H](C)C4)o3)c3cn[nH]c3c2)cc1NS(C)(=O)=O | 0.42 | 0.2 | 0.38 | -0.36 | 0.18 | 1.26
O=C(O)Cc1cc(I)c(Oc2ccc(O)c(I)c2)c(I)c1 | -0.37 | 0.49 | 0.22 | -0.68 | -1.09 | 3.86
CCCCc1oc2ccccc2c1C(=O)c1cc(I)c(OCCN(CC)CC)c(I)c1 | 0.12 | 0.14 | 0.32 | -0.84 | 0.02 | -1.66
CNC(=O)c1cc(C(=O)N[C@H]2[C@@H]3COC[C@@H]32)cc2c1O[C@@H](CF)[C@@H]2c1ccccc1 | -0.03 | 0.5 | 0.22 | -0.96 | 0.58 | -0.12
Cn1cnc(Cn2ccc3ccc(CNCc4[nH]c5ccccc5c4[C@@H]4NC(=O)c5ccc(O)cc54)cc32)c1 | 0.7 | 0.07 | 0.29 | -0.16 | 0.02 | 0.7
